Source: PubChem BioAssay (NCATS)
Records with an inconclusive call do not appear. Entries that show only a call come without a potency. Active and inactive are the calls of the source. The call rests on the fitted dose curve; in most records, active means well fitted curve in the direction sought with a large enough effect; inconclusive means small, poorly fitted or top-dose-only effect, or another doubt; inactive means no such curve, though single readings can be large; an effect the other way counts as inactive or inconclusive.

Tests used:
[1] = Quantitative High-Throughput drug screen in 47 multiple myeloma cell lines against the NCATS MIPE library collection: EJM_DSMZ cell viability assay (AID 1918926; further: nearly all actives have a fitted effect of over 30% in size; further: potency means the concentration at half of the fitted maximal effect)
How it was run: (§1)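 We plated 500 myeloma cells per well, pinned in MIPE 4.0 compounds, and incubated for 48 hours at 37C. ATP was then quantified with CellTiter-Glo, with DMSO and media-only wells defining 100% and 0%.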

[2] = Quantitative High-Throughput drug screen in 47 multiple myeloma cell lines against the NCATS MIPE library collection: AMO1_DSMZ cell viability assay (AID 1918927; further: nearly all actives have a fitted effect of over 30% in size; further: potency means the concentration at half of the fitted maximal effect)
How it was run: as §1

[3] = Quantitative High-Throughput drug screen in 47 multiple myeloma cell lines against the NCATS MIPE library collection: ARD_JJKsccE7 cell viability assay (AID 1918929; further: potency means the concentration at half of the fitted maximal effect)
How it was run: as §1

[4] = Quantitative High-Throughput drug screen in 47 multiple myeloma cell lines against the NCATS MIPE library collection: Karpas620_DSMZ cell viability assay (AID 1918959); further: nearly all actives have a fitted effect of over 30% in size; further: potency means the concentration at half of the fitted maximal effect
How it was run: (§2)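 Viability readout: CellTiter-Glo luminescence following 5 min room-temperature incubation with reagent. Prior exposure: 48 h, 37C, humidified 5% CO2, 500 cells per well.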

[5] = Quantitative High-Throughput drug screen in 47 multiple myeloma cell lines against the NCATS MIPE library collection: KMM1_JCRB cell viability assay (AID 1918960); further: nearly all actives have a fitted effect of over 30% in size; further: potency means the concentration at half of the fitted maximal effect
How it was run: (§3)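 Myeloma cells, 500 per well, were exposed to MIPE 4.0 drugs by pin transfer for 48 h at 37 °C, 5% CO2. Viability was read as ATP luminescence with CellTiter-Glo, normalised to DMSO-only (100%) and medium-only (0%) wells.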

[6] = Quantitative High-Throughput drug screen in 47 multiple myeloma cell lines against the NCATS MIPE library collection: KHM11_PLB cell viability assay (AID 1918962); further: nearly all actives have a fitted effect of over 35% in size; further: potency means the concentration at half of the fitted maximal effect
How it was run: as §2

[7] = Quantitative High-Throughput drug screen in 47 multiple myeloma cell lines against the NCATS MIPE library collection: JIM3_ECACC cell viability assay (AID 1918963; further: nearly all actives have a fitted effect of over 35% in size; further: potency means the concentration at half of the fitted maximal effect)
How it was run: as §2

[8] = Quantitative High-Throughput drug screen in 47 multiple myeloma cell lines against the NCATS MIPE library collection: ARP1_JJKsccF8 cell viability assay (AID 1918928; further: nearly all actives have a fitted effect of over 40% in size; further: potency means the concentration at half of the fitted maximal effect)
How it was run: as §3

[9] = Quantitative High-Throughput drug screen in 47 multiple myeloma cell lines against the NCATS MIPE library collection: JIM1_ECACC cell viability assay (AID 1918964; further: potency means the concentration at half of the fitted maximal effect)
How it was run: as §1

[10] = Quantitative High-Throughput drug screen in 47 multiple myeloma cell lines against the NCATS MIPE library collection: Karpas417_ECACC cell viability assay (AID 1918961); conditions: Karpas417 myeloma viability, CellTiter-Glo ATP luminescence, 48 h; viability (% of DMSO): at 45.8 µM (top of the series)
How it was run: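 Approved and investigational drugs from MIPE 4.0 were added by pin tool to 500 cells per well. After 48 hours at 37C, ATP-based CellTiter-Glo luminescence indicated remaining viability.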

SMILES | Potency [1] | Potency [2] | Potency [3] | Potency [4] | Potency [5] | Potency [6] | Potency [7] | Potency [8] | Potency [9] | Potency [10]
CCC(=O)NCC[C@@H]1CCc2ccc3c(c21)CCO3 | inactive | inactive | inactive | inactive | inactive | 13.2 µM (active) | 13.2 µM (active) |  |  | 
O=C1C(CCC(O)c2ccc(F)cc2)C(c2ccc(O)cc2)N1c1ccc(F)cc1 (centres undefined) | inactive | inactive |  | inactive |  |  |  | inactive | inactive | 
Fc1ccc(C(c2ccc(F)cc2)N2CCN(CC=Cc3ccccc3)CC2)cc1 | inactive | inactive | inactive | inactive | inactive |  |  |  | inactive | 
Cc1ccc2c(=O)c3cccc(CC(=O)O)c3oc2c1C | 6.62 µM (active) | inactive | inactive | inactive |  |  |  |  |  | 
O=c1[nH]nc(OCCCc2ccc(Cl)cc2)c(NCc2cccnc2)c1Br | 18.7 µM (active) | 7.43 µM (active) |  | 10.5 µM (active) | 18.7 µM (active) | 2.96 µM (active) | 8.33 µM (active) | 18.7 µM (active) | 8.33 µM (active) | 
CON(C)C(=O)N1N=C(c2cc(F)ccc2F)S[C@]1(CCCN)c1ccccc1 | inactive | 0.001 µM (active) | 0.001 µM (active) | inactive |  |  | inactive |  |  | 
CC(C)CN(C[C@@H](O)[C@H](Cc1ccccc1)NC(=O)O[C@H]1CO[C@H]2OCC[C@H]21)S(=O)(=O)c1ccc(N)cc1 | 5.9 µM (active) | inactive | inactive | inactive | inactive |  | 13.2 µM (active) |  | inactive | 
CN1N=C(N)c2cn([C@@H]3O[C@H](COP(=O)(O)O)[C@@H](O)[C@@H]3O)c3ncnc1c23 | 7.43 µM (active) | 0.0935 µM (active) |  | 0.0833 µM (active) |  | 0.372 µM (active) | 0.469 µM (active) | 0.469 µM (active) |  | 
COc1ccc(-c2nc3ccc(C4=NNC(=O)CC4C)cc3[nH]2)cc1 (centres undefined) | inactive | inactive | inactive | inactive | inactive |  | inactive |  | inactive | 
O=C(CO)N1CCC(c2[nH]nc(-c3ccc(Cl)cc3)c2-c2ccncn2)CC1 | inactive | inactive |  | inactive | inactive |  | inactive | inactive | inactive | 
CC1=C(CC(=O)O)c2cc(F)ccc2C1=Cc1ccc(S(C)=O)cc1 (centres undefined) | 0.59 µM (active) | 4.18 µM (active) | 11.8 µM (active) |  | 20.9 µM (active) |  | 13.2 µM (active) |  |  | 
COc1ccc(-c2cc3nccn3c(Nc3ncccc3C(N)=O)n2)cc1OC | 4.69 µM (active) | 0.469 µM (active) |  | inactive |  | 0.833 µM (active) | 1.05 µM (active) | 4.69 µM (active) | 0.372 µM (active) | 
COc1cc(F)c(C(C)C)cc1-c1ccc(C(F)(F)F)cc1CN1C(=O)O[C@H](c2cc(C(F)(F)F)cc(C(F)(F)F)c2)[C@@H]1C | inactive | inactive | inactive | inactive |  |  | inactive |  | inactive | 
OC[C@H]1O[C@@H](O[C@H]2[C@@H](O)[C@@](O)(CO)O[C@@H]2CO)[C@H](O)[C@@H](O)[C@@H]1O | inactive | inactive | inactive | inactive | inactive |  | inactive |  | inactive | 
O[C@@H](COc1cccc2ncccc12)CN1CCN(C2c3ccccc3[C@@H]3[C@H](c4ccccc42)C3(F)F)CC1 (some centres undefined) | 23.5 µM (active) | inactive | inactive | inactive |  | 16.6 µM (active) | 13.2 µM (active) |  |  | inactive
CCCCC[C@H](O)C=C[C@H]1[C@H](O)CC(=O)[C@H]1CCCCCCC(=O)O | inactive | inactive | inactive | inactive | inactive |  |  |  | inactive | 
CCCCN(CCCC)CC(O)c1cc(Cl)cc2c1-c1ccc(Cl)cc1C2=Cc1ccc(Cl)cc1 (centres undefined) | 16.6 µM (active) | inactive | inactive | inactive |  |  |  |  |  | 
CN(C)N=Nc1nc[nH]c1C(N)=O | inactive | inactive | 0.187 µM (active) |  | 0.935 µM (active) |  | inactive |  |  | 
CC(C)(C)c1nc(-c2cccc(NS(=O)(=O)c3c(F)cccc3F)c2F)c(-c2ccnc(N)n2)s1 | 20.9 µM (active) | 3.72 µM (active) | 18.7 µM (active) | 20.9 µM (active) |  | 5.9 µM (active) |  |  |  | 
CCCCC(F)(F)[C@@]1(O)CC[C@H]2[C@H](CC(=O)[C@@H]2CCCCCCC(=O)O)O1 | inactive | inactive | inactive | inactive | inactive | inactive | inactive |  |  | 
CC=C(C(=CC)c1ccc(O)cc1)c1ccc(O)cc1 | inactive | 16.6 µM (active) | 23.5 µM (active) | 16.6 µM (active) | 20.9 µM (active) | inactive |  |  |  | 
NS(=O)(=O)c1ccc(Nc2nc(OCC3CCCCC3)c3[nH]cnc3n2)cc1 | 23.5 µM (active) | 18.7 µM (active) | 16.6 µM (active) |  | 18.7 µM (active) | 26.4 µM (active) | 20.9 µM (active) |  | 20.9 µM (active) | 
